Assay results from PubChem BioAssay (NCI).
This is part of a sample that, as a whole, favours compounds with a hit. Of some 79,000 tested, about 15% had one in any assay. Calls of active or inactive are those of the source. Cut-off read from the data, not from the text of the source: active = growth inhibition above about 70%; inactive = the rest.

Assays:
[1] = NCI Yeast Anticancer Drug Screen. Data for the wt2 strain (AID 169);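 note: 0% = growth of vehicle-treated yeast cultures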; details: S. cerevisiae wt2 strain growth inhibition, active compounds read high
In short: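 Compound exposure of yeast; growth compared with vehicle controls; inhibition reported.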

[2] = NCI Yeast Anticancer Drug Screen. Data for the mlh1 strain (AID 171);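 note: 0% = growth of vehicle-treated control cultures of the same strain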; details: S. cerevisiae mlh1 strain growth inhibition, active compounds read high
In short: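 Compounds are applied to a genetically altered yeast strain, and its growth is compared with that of vehicle-treated cultures to give percent inhibition.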

[3] = NCI Yeast Anticancer Drug Screen. Data for the sgs1 strain (AID 173);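 note: 0% = growth of vehicle-only control cultures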; details: S. cerevisiae sgs1 mutant, active compounds read high
In short: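 Compounds applied to genetically altered yeast; growth compared with vehicle-treated cultures to give % inhibition.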

[4] = NCI Yeast Anticancer Drug Screen. Data for the mlh1 rad18 strain (AID 175); details: S. cerevisiae mlh1 rad18 strain growth inhibition, active compounds read high
In short: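 Cells of a genetically altered yeast strain, deficient in DNA damage repair, were treated with compound. Their growth was then compared with that of vehicle-treated cultures to give inhibition.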

[5] = NCI Yeast Anticancer Drug Screen. Data for the rad18 strain (AID 177); details: S. cerevisiae rad18 mutant growth inhibition, active compounds read high
In short: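 Compounds are applied to a repair-deficient yeast strain, and growth is compared with that of vehicle-treated cultures to give percent inhibition.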

[6] = NCI Yeast Anticancer Drug Screen. Data for the rad52 strain (AID 147);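 note: 0% = growth of vehicle-treated control cultures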; details: S. cerevisiae rad52 mutant growth inhibition, active compounds read high
In short: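 DNA repair-defective yeast; compound exposure; growth scored against vehicle controls.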

[7] = NCI Yeast Anticancer Drug Screen. Data for the wt1 strain (AID 149);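 note: 0% = growth of vehicle-treated wt1 cultures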; details: S. cerevisiae wt1 strain (SPY 50644) growth inhibition, active compounds read high
In short: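 Yeast wt1 strain exposed to compounds; growth inhibition measured relative to vehicle-treated controls.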

[8] = NCI Yeast Anticancer Drug Screen. Data for the rad50EPP+ strain (AID 151);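 note: 0% = growth of vehicle-treated control cultures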; details: S. cerevisiae rad50 mutant strain, active compounds read high
In short: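 rad50EPP+ yeast treated with test compounds. Readout: growth vs vehicle control.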

[9] = NCI Yeast Anticancer Drug Screen. Data for the mgt1 strain (AID 153); details: S. cerevisiae mgt1 mutant growth inhibition, active compounds read high
In short: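 Growth inhibition relative to vehicle controls was scored for the mgt1 yeast strain after compound exposure.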

[10] = NCI Yeast Anticancer Drug Screen. Data for the rad50 strain (AID 155);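 note: 0% = growth of vehicle-only cultures of the same strain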; details: S. cerevisiae rad50 strain growth inhibition, active compounds read high
In short: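 Yeast carrying a defined DNA repair defect were exposed to test compounds, and growth was compared with vehicle-treated controls to give percent inhibition.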

[11] = NCI Yeast Anticancer Drug Screen. Data for the mec2-1 strain (AID 157); details: S. cerevisiae mec2-1 strain, active compounds read high
In short: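 Growth inhibition is read against vehicle-treated controls after compound exposure of the mec2-1 yeast strain, which is defective in DNA damage repair or cell cycle control.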

[12] = NCI Yeast Anticancer Drug Screen. Data for the rad14 strain (AID 159);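 note: 0% = growth of vehicle-treated control cultures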; details: S. cerevisiae rad14 strain growth inhibition, active compounds read high
In short: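 Yeast cells carrying a defined DNA-repair defect were exposed to compounds, and growth inhibition was calculated relative to vehicle-treated control cultures.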

[13] = NCI Yeast Anticancer Drug Screen. Data for the sgs1 mgt1 strain (AID 161);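 note: 0% = growth of cultures given vehicle only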; details: S. cerevisiae sgs1 mgt1 strain, active compounds read high
In short: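 Compounds are added to genetically altered yeast, and growth is compared with cultures given vehicle alone to give percent inhibition.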

[14] = NCI Yeast Anticancer Drug Screen. Data for the CLN2oe strain (AID 163);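 note: 0% = growth of vehicle-only control cultures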; details: S. cerevisiae CLN2oe strain, active compounds read high
In short: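 Compound-treated yeast; growth vs vehicle ctrl = % inhibition. Genetically altered strain (cell-cycle control).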

[15] = NCI Yeast Anticancer Drug Screen. Data for the cln2 rad14 strain (AID 165);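 note: 0% = growth equal to vehicle treated cultures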; details: S. cerevisiae cln2 rad14 strain, active compounds read high
In short: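 Growth inhibition, relative to vehicle-treated controls, is the read-out. The test organism is a yeast strain with defined genetic alterations, cln2 rad14.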

[16] = NCI Yeast Anticancer Drug Screen. Data for the bub3 strain (AID 167); details: S. cerevisiae bub3 mutant strain, active compounds read high
In short: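 Compounds were applied to a genetically altered yeast strain carrying a cell-cycle control defect. Growth inhibition was scored against vehicle-treated controls.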

[17] = at 5.0 µM (retest, dose inferred, filed as 0.5)
[18] = at 50.0 µM (retest, dose inferred, filed as 5.0)

Measured: growth inhibition

CC[C@](O)(C(=O)O)c1cc2n(c(=O)c1CO)Cc1cc3ccccc3nc1-2
inactive: [1]; at 1.2 µM -3% | [1]; at 3.7 µM 13% | [2]; at 1.2 µM 3% | [2]; at 3.7 µM 21% | [3]; at 1.2 µM 17% | [3]; at 3.7 µM 64% | [5]; at 1.2 µM 4% | [5]; at 3.7 µM 29%
active: [1]; at 11.0 µM 81% | [1]; at 33.0 µM 95% | [1]; at 100.0 µM 94% | [2]; at 11.0 µM 81% | [2]; at 33.0 µM 94% | [2]; at 100.0 µM 97% | [3]; at 11.0 µM 92% | [3]; at 33.0 µM 95% | [3]; at 100.0 µM 97% | [4]; [17] 83% | [4]; [18] 97% | [4]; at 50.0 µM 96.5% | [5]; at 11.0 µM 82% | [5]; at 33.0 µM 93% | [5]; at 100.0 µM 96%

Cc1ccc2c(c1N)C(=O)c1ccccc1C2=O
inactive: [6]; at 1.2 µM 8% | [6]; at 3.7 µM 22% | [6]; at 11.0 µM 47% | [7]; at 1.2 µM -3% | [7]; at 3.7 µM -1% | [7]; at 11.0 µM 6% | [7]; at 33.0 µM 5% | [7]; at 100.0 µM 5% | [8]; at 1.2 µM 22% | [8]; at 3.7 µM 45% | [8]; at 11.0 µM 69% | [9]; at 1.2 µM -3% | [9]; at 3.7 µM -3% | [9]; at 11.0 µM 6% | [9]; at 33.0 µM -8% | [9]; at 100.0 µM 6% | [10]; at 1.2 µM 5% | [10]; at 3.7 µM 19% | [10]; [17] 59% | [10]; at 11.0 µM 40% | [10]; at 33.0 µM 62% | [10]; at 50.0 µM 30.5% | [10]; at 100.0 µM 63% | [11]; at 1.2 µM 2% | [11]; at 3.7 µM 4% | [11]; [17] 8% | [11]; at 11.0 µM 8% | [11]; at 33.0 µM 11% | [11]; [18] 36% | [11]; at 50.0 µM 42% | [11]; at 100.0 µM 15% | [12]; at 1.2 µM 3% | [12]; at 3.7 µM 5% | [12]; at 11.0 µM 8% | [12]; at 33.0 µM 9% | [12]; at 100.0 µM 16% | [13]; [17] 7% | [13]; [18] 42% | [13]; at 50.0 µM 45.2% | [14]; at 1.2 µM -4% | [14]; at 3.7 µM -3% | [14]; at 11.0 µM -4% | [14]; at 33.0 µM -4% | [14]; at 100.0 µM 6% | [15]; [17] 6% | [15]; [18] 14% | [15]; at 50.0 µM 40.8% | [16]; at 1.2 µM 2% | [16]; at 3.7 µM 13% | [16]; [17] -9% | [16]; at 11.0 µM 31% | [16]; at 33.0 µM 37% | [16]; [18] 62% | [16]; at 50.0 µM 61.4% | [16]; at 100.0 µM 35% | [1]; at 1.2 µM -3% | [1]; at 3.7 µM 1% | [1]; at 11.0 µM 6% | [1]; at 33.0 µM 10% | [1]; at 100.0 µM 8% | [2]; at 1.2 µM -3% | [2]; at 3.7 µM -1% | [2]; at 11.0 µM 10% | [2]; at 33.0 µM 5% | [2]; at 100.0 µM 4% | [3]; at 1.2 µM -4% | [3]; at 3.7 µM -3% | [3]; at 11.0 µM 1% | [3]; at 33.0 µM 7% | [3]; at 100.0 µM 5% | [4]; [17] 15% | [4]; [18] 45% | [5]; at 1.2 µM -4% | [5]; at 3.7 µM 1% | [5]; at 11.0 µM 5% | [5]; at 33.0 µM 3% | [5]; at 100.0 µM 13%
active: [6]; at 33.0 µM 73% | [6]; at 100.0 µM 73% | [8]; at 33.0 µM 78% | [8]; at 100.0 µM 76% | [10]; [18] 91% | [4]; at 50.0 µM 71.8%

O=C1C=C(CN(CCCl)CCCl)C(=O)C=C1CN(CCCl)CCCl
active: [4]; at 50.0 µM 73.6% | [5]; at 33.0 µM 86% | [5]; at 100.0 µM 90%
inactive: [6]; at 1.2 µM 0% | [6]; at 3.7 µM 0% | [6]; at 11.0 µM 4% | [6]; at 33.0 µM 14% | [6]; at 100.0 µM 46% | [7]; at 1.2 µM -3% | [7]; at 3.7 µM 0% | [7]; at 11.0 µM 1% | [7]; at 33.0 µM 3% | [7]; at 100.0 µM 4% | [8]; at 1.2 µM 1% | [8]; at 3.7 µM -2% | [8]; at 11.0 µM 0% | [8]; at 33.0 µM 3% | [8]; at 100.0 µM 13% | [9]; at 1.2 µM -5% | [9]; at 3.7 µM 0% | [9]; at 11.0 µM -1% | [9]; at 33.0 µM -1% | [9]; at 100.0 µM 0% | [10]; at 1.2 µM -1% | [10]; at 3.7 µM -1% | [10]; [17] 1% | [10]; at 11.0 µM 0% | [10]; at 33.0 µM 12% | [10]; [18] 32% | [10]; at 50.0 µM 14.8% | [10]; at 100.0 µM 35% | [11]; at 1.2 µM -5% | [11]; at 3.7 µM -8% | [11]; [17] 0% | [11]; at 11.0 µM -3% | [11]; at 33.0 µM 3% | [11]; [18] 12% | [11]; at 50.0 µM 26.1% | [11]; at 100.0 µM 15% | [12]; at 1.2 µM 1% | [12]; at 3.7 µM 4% | [12]; at 11.0 µM 9% | [12]; at 33.0 µM 28% | [12]; at 100.0 µM 61% | [13]; [17] -2% | [13]; [18] 24% | [13]; at 50.0 µM 35.2% | [14]; at 1.2 µM -7% | [14]; at 3.7 µM -8% | [14]; at 11.0 µM -11% | [14]; at 33.0 µM -7% | [14]; at 100.0 µM -12% | [15]; [17] -3% | [15]; [18] 8% | [15]; at 50.0 µM 7.6% | [16]; at 1.2 µM -2% | [16]; at 3.7 µM -6% | [16]; [17] -1% | [16]; at 11.0 µM -7% | [16]; at 33.0 µM -6% | [16]; [18] 8% | [16]; at 50.0 µM 1.95% | [16]; at 100.0 µM -9% | [1]; at 1.2 µM 0% | [1]; at 3.7 µM -3% | [1]; at 11.0 µM -1% | [1]; at 33.0 µM -1% | [1]; at 100.0 µM 4% | [2]; at 1.2 µM -1% | [2]; at 3.7 µM -1% | [2]; at 11.0 µM -1% | [2]; at 33.0 µM 2% | [2]; at 100.0 µM 6% | [3]; at 1.2 µM 0% | [3]; at 3.7 µM 1% | [3]; at 11.0 µM 1% | [3]; at 33.0 µM 12% | [3]; at 100.0 µM 28% | [4]; [17] 2% | [4]; [18] 36% | [5]; at 1.2 µM 4% | [5]; at 3.7 µM 13% | [5]; at 11.0 µM 29%
